The entries come from a sample that favours hits as a whole.
RBX1-CUL1 inh = inhibitors of human ROC1-CUL1 ubiquitin ligase activity. in vitro K48 di-Ub FRET, acceptor:donor ratio, 45 min. 140,000 tested, 0.6% active. inhibition, % at 10 µM. AID 1347404. P62877+Q13616; in the data active = inhibition above about 25%
Numbers without * were called inactive.

SMILES	RBX1-CUL1 inh
COc1cc(/C=C2/C(=O)NN(c3ccc(C)c(C)c3)C2=O)cc(Br)c1OC(C)=O	30.6*
Cc1occc1C(=O)NC1CC(C)(C)Cc2nc(N3CCOCC3)ncc21 (centres undefined)	1.5
O=C(Cc1ccc(F)cc1)N1CCc2cc(S(=O)(=O)N3CCOCC3)ccc21	12.5
O=C(OC1=CC(=O)c2ccccc2C1=O)c1ccccc1	-17.1
O=C1C=C(N2CCOCC2)c2ccccc2C1=O	76.3*
O=C1SC(SCc2ccccc2Cl)=N/C1=C\c1ccc(C(=O)O)cc1	54.2*
N#CC1=c2s/c(=C/c3cccc(C(F)(F)F)c3)c(=O)n2C(=N)C(C#N)C1c1cccc(C(F)(F)F)c1 (centres undefined)	-1.9
CCOc1cc(C2NC(=O)N=C(C)C2C(=O)Nc2ccc(Cl)cc2)ccc1O (centres undefined)	11.4
CN=C1S/C(=C/c2cc(OC)c(O)c(Br)c2Br)C(=O)N1C	-1.1
O=C(c1ccsc1)N1CCC(C2CCN(c3ncccn3)CC2)C1 (centres undefined)	-4.7
Cc1ccccc1OCC(=O)NNc1ccc([N+](=O)[O-])cc1[N+](=O)[O-]	35.9*
O=c1oc2c(cc(NS(=O)(=O)c3ccc4ccccc4c3)c3ccccc32)s1	12.3
CCCCCCCCCCCC[n+]1ccc(/C=C/c2ccc(N(C)C)cc2)cc1	61.8*
CC(=O)c1cccc(NC(=O)/C=C/c2ccc(Br)cc2)c1	5.1
CCc1cccc2c(/C=C3\C(=O)NC(=S)N(Cc4ccco4)C3=O)cn(CC(N)=O)c12	73.8*
O=C(OCCOc1ccccc1)C(C(F)(F)F)C(F)(F)F	84.5*
CN1C2CCCC1CC(NC(=O)c1cccc3[nH]cnc13)C2 (centres undefined)	-1.3
CCC(CC)C(=O)N1c2ccccc2C(C)(c2ccccc2)CC1(C)C (centres undefined)	27.8*
Cc1[nH]c2ccccc2c1C1(c2c(C)[nH]c3ccccc23)C(=O)N(Cc2ccccc2Cl)c2ccccc21	-1.6
OCCCCNCc1cccc(Br)c1	-7.3
CC1=NN(c2cccc(S(=O)(=O)O)c2)C(=O)C1	6.8
CCCCCOc1ccc(C2C(C(=O)c3cc4ccccc4o3)C(=O)C(=O)N2c2nc(C)c(C(C)=O)s2)cc1OC (centres undefined)	0.7
O=C(Nc1ccc(OCCOc2ccccc2)cc1)c1ccco1	13.2
NN1C(=O)/C(=C/c2ccc(O)c(Br)c2)SC1=S	50.1*
O=C(CCC1CCCN(C(=O)Cc2ccccn2)C1)NC1CC1 (centres undefined)	2.7
SMILES	RBX1-CUL1 inh
c1ccc(Nc2nc(Nc3ccccc3)nc(-n3cccn3)n2)cc1	4.8
CCOc1cc(/C=C2\C(=O)NN(c3ccccc3)C2=O)cc(Br)c1OCc1c(Cl)cccc1Cl	28.2*
O=C1c2ccccc2N(c2ccccc2)C(=O)C1Sc1ccccc1 (centres undefined)	4.7
O=S1(=O)CC2N=C(N/N=C/c3ccccc3)SC2C1 (centres undefined)	-1.4
CCN1/C(=C\C=C/C2C=Cc3ccccc3N2CC)C=Cc2ccccc21 (centres undefined)	57.0*
COc1cc(C(=O)O)ccc1OC(=O)c1ccccc1OC(C)=O	2.8
O=C(c1n[nH]c2ccccc12)N1CCC2(CCCN(CC3CC3)C2)C1 (centres undefined)	3.1
O=C(/C=C(/Br)c1cnn(-c2ccccc2)c1)c1ccccc1	4.6
O=c1c(-c2ccccc2)c1-c1ccccc1	0.4
O=C(c1scc2c1OCCO2)N1CCc2onc(-c3cccc(F)c3)c2C1	-6.6
CCC(=O)N1c2ccccc2C(C)(c2ccccc2)CC1(C)C (centres undefined)	2.6
C=CCN1C(=O)/C(=C\c2cccc(OCc3ccc(F)cc3)c2)C(=O)NC1=S	0.8
COCCn1c(CCc2ccccc2)nnc1SCC(=O)Nc1cc(Cl)cc(Cl)c1	-4.0
O=S(=O)(NC1CCCCC1)c1ccc(Cc2ccc(S(=O)(=O)NC3CCCCC3)cc2)cc1	0.2
Cc1c(CC(=O)NCC(N)=O)c2c(n1CCc1ccccc1)CCCC2=O	9.2
C/C(=N\NC(=O)C(C)Nc1c(C)cccc1C)c1ccc(Br)cc1 (centres undefined)	3.8
CCOc1ccc(C(=O)Nc2ccc(S(=O)(=O)NC(C)(C)C)cc2)cc1	-10.4
CCOC(=O)C1C(C)=NC2=C(C(=O)c3ccccc32)C1C (centres undefined)	-1.3
CCOc1ccccc1N1CCN(C(=O)/C=C/c2ccc(Br)cc2)CC1	-7.9
Cc1ccc(C2C(C(=O)c3cc4ccccc4o3)C(=O)C(=O)N2c2nnc(SCc3cccc4ccccc34)s2)cc1 (centres undefined)	-9.3
Nc1cc(C(F)(F)F)ccc1Sc1ccccc1C(=O)O	6.9
CC(C)Cc1nc2n(c(=O)c1C#N)C(=N)C(C#N)S2 (centres undefined)	11.7
CCCCC1C(=O)N=C2CC(c3ccccc3)CC(=O)C2C1=O (centres undefined)	27.7*
CCC(C)N1C(=O)S/C(=C/c2ccc(-c3cc(C(=O)O)ccc3Cl)o2)C1=O (centres undefined)	15.3
CCn1nc(C)c(/C=C2\CCCC3=C2OC(=N)C(C#N)C3c2c(C)nn(CC)c2C)c1C (centres undefined)	3.4
SMILES	RBX1-CUL1 inh
CC(C(=O)O)N1C(=O)/C(=C\c2ccco2)SC1=S (centres undefined)	52.7*
Cc1ccc(/C=C2\C(=O)Nc3ccc(Br)cc32)cc1C	1.3
Cc1ccc(OS(=O)(=O)c2ccccc2C)cn1	-1.7
CC(C)(C)c1ccc2[nH]c3c(c2c1)CCC/C3=N\N=C1C(=O)Nc2ccc(Br)cc21	-3.7
Cn1ccnc1CNc1ccc(-c2nc(Cc3ccc(F)cc3)no2)cn1	1.9
O=C1NC(=S)N(c2cccc(Br)c2)C(=O)/C1=C/c1cc(I)c(O)c(I)c1	26.9*
CC(C)(C)NC(=O)CC(c1ccccc1)c1cc(Cl)ccc1O (centres undefined)	8.1
Cc1ccc2c(c1)-c1c(ssc1=Nc1ccc3ncccc3c1)C(C)(C)N2	8.5
Cc1ccccc1Sc1ccc([N+](=O)[O-])cn1	0.8
O=C(NC1CCCCCCC1)C1CCN(C(=O)c2ccc(Cl)cc2)CC1	1.4
CCCOc1ccc(C(=O)OCC)cc1N	5.9
S=c1[nH]nc(-c2ccc(Cl)c(Cl)c2)o1	4.7
CCOC(=O)C(C(=O)OCC)c1cccc2cccc(C(=O)O)c12	-3.1
O=S(=O)(NCc1ccc2c(c1)OCO2)c1ccc(-c2ccccc2)cc1	-0.4
O=C1C(=Nc2ccc(Cl)c(Cl)c2)CC(=NS(=O)(=O)c2ccc(Cl)cc2)c2ccccc21	-14.5
COc1ccc(-c2cc(=O)n(-c3ccccc3)[nH]2)cc1OC	0.8
CNCc1cc(Br)ccc1OC	2.7
COc1cc2oc(=O)cc(C)c2c(OC)c1OC(C)=O	0.6
NC(=O)c1n[nH][nH]c1=S	6.4
FC(F)(F)c1ccc2nc(-c3ccc(Br)cc3)cn2c1	-1.6
NS(=O)(=O)c1ccc(CNC(=O)/C=C/c2c(Cl)cccc2Cl)cc1	15.8
O=C(O)c1cc(N2C(=O)c3cc([N+](=O)[O-])cc4cc([N+](=O)[O-])cc(c34)C2=O)ccc1Cl	11.3
Cc1ccc(Nc2nc(Nc3ccc(C)c(C)c3)nc(N3CCOCC3)n2)cc1C	-4.2
FC(F)(F)c1c(-c2nnnn2-c2ccccc2)cnn1-c1ccc(Cl)cc1	-4.7
Nc1ccc2ccc3cccnc3c2n1	-8.3
COc1ccc(C2C3C(=O)CC(C)(C)CC3=Nc3ccccc3N2C(=O)C(F)(F)F)c(OC)c1 (centres undefined)	-0.4
O=C(O)c1cc2oc3ccccc3c3ccccc3oc2cc1C(=O)Nc1cccc(Cl)c1	39.9*
N=C(N)SCC1=NC(=O)NC(=O)C1	26.3*
O=C(Nc1ccc(Cl)cc1Cl)c1ccc(-c2cccc(C(F)(F)F)c2)o1	-1.7
N#Cc1c(-c2ccccc2)c(-c2ccccc2)n(Cc2ccco2)c1NC(=O)c1cccs1	-2.9
